# According to PubChem BioAssay:
# “And” between values parts separate entries of the source, which are not always exact repeats. Equal entries are not always repeated. The source made the active and inactive calls. Unless noted, no stated cut-off is given here; in the data, active means inhibition above about 80%; inactive means the rest.
# Key:
# [1] = target: NAD(+) hydrolase SARM1 (Homo sapiens) (UniProt Q6SZW1); test: blocking NAD cleavage by SARM1 SAM-TIR – cell lysate, NAD-Glo luminescence (AID 1508614;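 active means compound whose remaining NAD level is above about 45 nM, limit read from the data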); conditions: SAM-TIR HEK293T lysate NADase, at 1 µM, stronger effect = higher value
# Sequence of NAD(+) hydrolase SARM1 (Homo sapiens) (Q6SZW1 whole entry, looked up, the tested form may be a part): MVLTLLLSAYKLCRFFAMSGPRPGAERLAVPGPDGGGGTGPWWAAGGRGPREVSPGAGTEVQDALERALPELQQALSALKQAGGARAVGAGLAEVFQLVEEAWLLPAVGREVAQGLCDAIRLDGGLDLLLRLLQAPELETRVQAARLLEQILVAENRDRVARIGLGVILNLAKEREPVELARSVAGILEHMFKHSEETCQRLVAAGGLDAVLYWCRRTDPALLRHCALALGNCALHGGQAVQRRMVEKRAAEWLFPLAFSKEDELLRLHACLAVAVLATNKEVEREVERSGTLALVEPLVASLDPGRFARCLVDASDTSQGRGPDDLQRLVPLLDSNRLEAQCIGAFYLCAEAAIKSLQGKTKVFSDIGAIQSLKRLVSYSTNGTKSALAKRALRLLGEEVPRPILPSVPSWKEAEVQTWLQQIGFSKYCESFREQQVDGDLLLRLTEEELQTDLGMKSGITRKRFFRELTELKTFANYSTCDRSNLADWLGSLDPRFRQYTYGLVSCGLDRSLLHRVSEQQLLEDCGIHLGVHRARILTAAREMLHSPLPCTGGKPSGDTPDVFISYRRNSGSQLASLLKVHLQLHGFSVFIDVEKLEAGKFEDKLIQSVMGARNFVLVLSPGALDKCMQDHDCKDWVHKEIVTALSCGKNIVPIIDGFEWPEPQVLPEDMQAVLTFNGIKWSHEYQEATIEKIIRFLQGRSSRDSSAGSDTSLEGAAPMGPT
# [2] = target: Mitogen-activated protein kinase 7 (Homo sapiens) (UniProt Q13164); test: Gal4-ERK5 driven luciferase induction – cell-based, HTS, primary screen (AID 1508626;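 active means luciferase signal above three times the same-plate solvent-only control wells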;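 further: luciferase driven by Gal4-ERK5 fusion binding five Gal4 sites before minimal TATA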); conditions: HeLa Gal4-ERK5 transactivation, 18 h, at 5 µM, stronger effect = higher value
# Sequence of Mitogen-activated protein kinase 7 (Homo sapiens) (Q13164 whole entry, looked up, the tested form may be a part): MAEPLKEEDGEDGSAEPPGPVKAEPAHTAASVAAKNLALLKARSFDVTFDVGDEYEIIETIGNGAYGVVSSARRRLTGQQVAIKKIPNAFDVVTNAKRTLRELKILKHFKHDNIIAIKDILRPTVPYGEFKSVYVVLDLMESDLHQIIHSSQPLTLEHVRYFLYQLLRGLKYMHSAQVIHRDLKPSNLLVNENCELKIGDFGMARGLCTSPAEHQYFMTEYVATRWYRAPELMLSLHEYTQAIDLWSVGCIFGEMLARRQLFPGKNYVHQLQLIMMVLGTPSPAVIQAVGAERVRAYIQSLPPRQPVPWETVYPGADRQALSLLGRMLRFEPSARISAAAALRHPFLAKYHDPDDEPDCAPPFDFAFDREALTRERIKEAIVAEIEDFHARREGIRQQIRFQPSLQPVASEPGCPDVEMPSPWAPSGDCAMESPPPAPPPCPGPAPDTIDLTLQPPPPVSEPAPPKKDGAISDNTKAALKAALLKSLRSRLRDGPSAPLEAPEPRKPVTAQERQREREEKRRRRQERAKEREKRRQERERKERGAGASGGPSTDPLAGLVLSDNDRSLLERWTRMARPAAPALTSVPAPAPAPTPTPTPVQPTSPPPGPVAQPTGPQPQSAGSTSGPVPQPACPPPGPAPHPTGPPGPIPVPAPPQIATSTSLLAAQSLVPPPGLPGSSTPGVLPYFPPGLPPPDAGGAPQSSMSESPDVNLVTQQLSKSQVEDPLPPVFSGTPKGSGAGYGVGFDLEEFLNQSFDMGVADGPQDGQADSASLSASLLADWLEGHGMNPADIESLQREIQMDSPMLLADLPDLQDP
# [3] = growth inhibition, single agent or in combination, cell-based, chromothripsis tumors, cisplatin or BGB combos (AID 1671449); conditions: LFS_MB_P medulloblastoma cells;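 further: cells exposed for 96 hours; 0% = vehicle DMSO and 100% = killing by high DMSO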
# [4] = growth inhibition, single agent and combos, cell-based, chromothripsis tumors, cisplatin or BGB combos (AID 1671450); conditions: HDN33 neuroblastoma cells, stronger effect = higher value;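 further: cells exposed to compound for four days; 0% = vehicle DMSO and 100% = cell killing by high DMSO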
# [5] = growth inhibition, single agents and combos, ICB984, cell-based, cisplatin or BGB combos, synergistic combos for chromothripsis tumors (AID 1671451; call rule not given here;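 further: cells exposed for 96 hours before readout; 0% = vehicle DMSO and 100% = killing by high DMSO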); conditions: ICB984 medulloblastoma cells, drug combinations, stronger effect = higher value
# [6] = growth inhibition, single agents and combos, LFS_MB_1R, cell-based, cisplatin or BGB combos, synergistic combos for chromothripsis tumors (AID 1671452); conditions: LFS_MB_1R medulloblastoma cells, stronger effect = higher value;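 further: cells exposed for 96 hours before readout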
# [7] = growth inhibition, single agents and combos, HTB85, cell-based, BGB or cisplatin IC20 combos, synergistic combos for chromothripsis tumors (AID 1671453); conditions: HTB85 osteosarcoma cells, drug combinations, stronger effect = higher value;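 further: cells exposed for 96 hours before readout; 0% = vehicle DMSO and 100% = high DMSO killing control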
# [8] = growth inhibition, single agents and combos, CRL2098, cell-based, BGB or cisplatin IC20 combos, synergistic combos for chromothripsis tumors (AID 1671454); conditions: CRL2098 osteosarcoma cells, drug combinations, stronger effect = higher value;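 further: cells exposed for 96 h before readout; 0% = vehicle DMSO and 100% = killing by high DMSO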
# [9] = growth inhibition, single agents and combos, HD-MB03, cell-based, BGB or cisplatin IC20 combos, synergistic combos for chromothripsis tumors (AID 1671455; in the data active means inhibition above about 83%;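 further: 0% = vehicle DMSO and 100% = high DMSO as cytotoxic control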); conditions: HD-MB03 medulloblastoma cells, stronger effect = higher value
# [10] = growth inhibition, single agents and combos, UWB1.289, cell-based, BGB or cisplatin combos, synergistic combos for chromothripsis tumors (AID 1671456); conditions: UWB1.289 ovarian carcinoma cells, stronger effect = higher value;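 further: cells exposed to compound for four days; 0% = vehicle DMSO and 100% = killing by high DMSO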
# [11] = growth inhibition, single agents and combos, LFS_MB_2R, cell-based, cisplatin combos, synergistic combos for chromothripsis tumors (AID 1671457); conditions: LFS_MB_2R medulloblastoma cells, stronger effect = higher value;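 further: cells exposed to compound for four days before readout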
# [12] = growth inhibition, MDA-MB-436, cell-based, BGB or cisplatin combos, synergistic combos for chromothripsis tumors (AID 1671458; call rule not given here;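 further: cells exposed for 96 hours; 0% = vehicle DMSO and 100% = killing by high DMSO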); conditions: MDA-MB-436 breast carcinoma growth inhibition, drug combinations, stronger effect = higher value
# [13] = UWB1.289_BRCA1 ovarian cancer growth, cell-based, BGB or cisplatin combinations (AID 1671459); conditions: UWB1.289 BRCA1 ovarian carcinoma, drug combinations, stronger effect = higher value
# [14] = drug combination toxicity in non-malignant astrocytes – cell-based, BGB or cisplatin IC20 combos, cytotoxicity control for chromothriptic childhood tumor combination screen (AID 1671460); conditions: Human astrocytes, viability inhibition, drug combinations, at 0.5 µM, stronger effect = higher value;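 further: cells exposed to compounds for 96 hours before viability readout; 0% = vehicle and 100% = killing control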
# [15] = BT084 cell growth, single and combined drugs, ICGC_MB145, cisplatin and BGB IC40 combos (AID 1671461); conditions: BT084 medulloblastoma cells, drug combinations, stronger effect = higher value;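 further: cells exposed to drugs for 96 hours; 0% = vehicle DMSO and 100% = high DMSO full killing control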
# [16] = RCMB18 cell growth, single agent and combined, cisplatin and BGB IC40 combos (AID 1671462); conditions: RCMB18 medulloblastoma cells, stronger effect = higher value;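 further: cells exposed to compound for four days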
# [17] = CRL1545 cell growth, single agent and combined, cisplatin and BGB IC20 combos (AID 1671464); conditions: CRL1545 osteosarcoma cells, stronger effect = higher value;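 further: cells exposed to compound for 96 hours before readout; 0% = vehicle DMSO and 100% = high DMSO killing control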
# [18] = galactose survival enhancers in mitochondrial complex I cybrids – cell-based, galactose medium, ATP luminescence, primary screen (AID 1645843;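 active means z-score of at least 1.8 in each of two replicates, scored against plate mean and spread of sample wells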;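 further: positive z means more ATP and so rescue of galactose-driven cybrid death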); conditions: complex I mutant cybrid cells, 72 h, stronger effect = higher value
# [19] = measured here: combination with BGB IC40, at 0.05 µM
# [20] = measured here: with BGB IC20 combination, at 0.5 µM
# [21] = measured here: with cisplatin IC20 combination, at 0.5 µM
# [22] = measured here: combination with cisplatin, at 0.5 µM
# [23] = measured here: combination with cisplatin, at 5 µM
compound,measurement,setting,value
CC1CCc2cc(F)cc3c(=O)c(C(=O)O)cn1c23 (stereo not drawn),remaining NAD,[1],10 nM (inactive)
same,luciferase signal,[2],60 AU (inactive)
same,inhibition,"[3]; at 0.5 µM, stronger effect = higher value",39.2% (inactive) and -31.9% (inactive)
same,inhibition,"[3]; measured here: combination with BGB IC20, at 0.005 µM",-29.5% and 27.9%
same,inhibition,"[3]; measured here: combination with BGB IC40, at 0.005 µM",-17.3% and 13.7%
same,inhibition,[3]; [19],-16.4% and 38.8%
same,inhibition,"[3]; measured here: combination with cisplatin, at 0.5 µM, stronger effect = higher value",98.2% and -27%
same,inhibition,"[3]; measured here: combination with cisplatin, at 5 µM, stronger effect = higher value",-36.8% and -23.2%
same,inhibition,"[4]; BGB combo, at 5 µM",-3.97% and 10%
same,inhibition,[4]; at 0.5 µM,3.55% (inactive) and 8.84% (inactive)
same,inhibition,"[4]; cisplatin combo, at 5 µM",2.48% and 8.76%
same,inhibition,[4]; [20],18.5% and 19.1%
same,inhibition,[4]; [21],-0.119% and -5.91%
same,inhibition,"[4]; single agent, at 5 µM",0.699% and -7.13%
same,inhibition,"[5]; BGB IC20 combo, at 0.005 µM",-7.37% and -18.9%
same,inhibition,"[5]; BGB IC40 combo, at 0.005 µM",-12.9% and -43.9%
same,inhibition,"[5]; BGB IC40 combo, at 0.05 µM",-20% and -12.5%
same,inhibition,[5]; at 0.5 µM,-19.2% (inactive) and -16.4% (inactive)
same,inhibition,"[5]; cisplatin combo, at 0.05 µM",-20% and -16.9%
same,inhibition,"[5]; cisplatin combo, at 0.5 µM",-31% and -15.5%
same,inhibition,"[5]; cisplatin combo, at 5 µM",-18.9% and -31.7%
same,inhibition,"[5]; measured here: 5 uM single agent, at 5 µM",-15.3% and -14.5%
same,inhibition,[6]; at 0.5 µM,-3.56% (inactive) and 7.41% (inactive)
same,inhibition,[6]; [19],-7.45% and -3.94%
same,inhibition,[6]; [22],23.1% and 16.6%
same,inhibition,[6]; [23],7.04% and -25.3%
same,inhibition,[7]; at 0.5 µM,-21.3% (inactive) and 5.14% (inactive)
same,inhibition,"[7]; measured here: with BGB IC20, at 0.5 µM",-53.3% and -0.618%
same,inhibition,"[7]; measured here: with BGB IC20, at 5 µM",-33.8% and -1.4%
same,inhibition,"[7]; measured here: with cisplatin IC20, at 0.5 µM",-16.2% and -0.916%
same,inhibition,"[7]; measured here: with cisplatin IC20, at 5 µM",-23.6% and -6.11%
same,inhibition,"[7]; single agent, at 5 µM",-1.52% and 15.2%
same,inhibition,[8]; at 0.5 µM,-7.35% (inactive) and -5.05% (inactive)
same,inhibition,"[8]; measured here: combination with BGB at IC20, at 0.5 µM",15.7% and -0.776%
same,inhibition,"[8]; measured here: combination with cisplatin at IC20, at 0.5 µM",-17.1% and 17.1%
same,inhibition,[9]; at 0.5 µM,-4.42% (inactive) and 1.31% (inactive)
same,inhibition,"[9]; measured here: combo with BGB at IC20, at 0.5 µM",-11.9% and -3.2%
same,inhibition,"[9]; measured here: combo with cisplatin at IC20, at 0.5 µM",7.79% and 0.674%
same,inhibition,[10]; at 0.5 µM,2.76% (inactive) and 0.5% (inactive)
same,inhibition,"[10]; measured here: inhibition with BGB combination, at 0.05 µM",-16.2% and 1.75%
same,inhibition,"[10]; measured here: inhibition with cisplatin combination, at 0.05 µM",-12.2% and 4%
same,inhibition,[11]; at 0.5 µM,-19.5% (inactive) and -4.64% (inactive)
same,inhibition,[11]; [22],-15.1% and -2.74%
same,inhibition,[11]; [23],-12% and -9.68%
same,inhibition,[12]; at 0.5 µM,-12.1% (inactive) and -0.02% (inactive)
same,inhibition,"[12]; measured here: BGB combination, at 0.5 µM",-17.3% and -1.89%
same,inhibition,"[12]; measured here: BGB combination, at 5 µM",-23.6% and -8.65%
same,inhibition,"[12]; measured here: cisplatin combination, at 0.5 µM",-18.1% and 1.92%
same,inhibition,"[12]; measured here: cisplatin combination, at 5 µM",-8.63% and -4.96%
same,inhibition,"[13]; BGB combination, concentration series, at 5 µM",7.3% and -2.65%
same,inhibition,[13]; at 0.5 µM,0.71% (inactive) and -0.93% (inactive)
same,inhibition,"[13]; cisplatin combination, concentration series, at 5 µM",1.53% and -5.02%
same,inhibition,[14],7.24% (inactive) and 2.53% (inactive)
same,inhibition,[14]; measured here: combo with BGB IC20,6.98% and 4.66%
same,inhibition,[14]; measured here: combo with cisplatin IC20,1.25% and 9.82%
same,inhibition,[15]; at 0.5 µM,-21.2% (inactive) and 2.68% (inactive)
same,inhibition,"[15]; cisplatin combination, at 0.5 µM",-37.8% and -1.29%
same,inhibition,"[15]; cisplatin combination, at 5 µM",-84.9% and -4.5%
same,inhibition,"[15]; measured here: BGB IC40 combination 0.05 uM, at 0.05 µM",25.8% and 24.3%
same,inhibition,"[15]; single agent, at 5 µM",-17% and 4.9%
same,inhibition,[16]; at 0.5 µM,-15.1% (inactive) and 7.22% (inactive)
same,inhibition,"[16]; cisplatin combo, at 5 µM",-26.9% and 25%
same,inhibition,"[16]; measured here: BGB IC40 combination, at 0.05 µM",-11.2% and -0.956%
same,inhibition,[16]; [22],-23.8% and 30.6%
same,inhibition,"[16]; single agent, at 5 µM",-29.1% and -22.6%
same,inhibition,[17]; at 0.5 µM,-14.4% (inactive) and -0.92% (inactive)
same,inhibition,[17]; [20],1.08% and -21.3%
same,inhibition,[17]; [21],-22.2% and 9.24%
same,inhibition,"[17]; single agent, at 0.05 µM",22.2% and 18.9%
same,inhibition,"[17]; single agent, at 5 µM",6.9% and 9.8%
Cc1cc(N)c2ccccc2[n+]1CCCCCCCCCC[n+]1c(C)cc(N)c2ccccc21,remaining NAD,[1],10 nM (inactive)
same,z-score,[18],-1.04 (inactive)
Oc1cc(O)c2c(c1)O[C@H](c1ccc(O)c(O)c1)[C@H](O)C2,luciferase signal,[2],20 AU (inactive)
